# About 120 (0.17%) of roughly 70,000 compounds were called active. The sample holds actives, similar compounds and a random draw of the others, so the mix is not that of the screen. A number with no mark means an inactive call. Cut-off read from the data, not from the text of the source: active = inhibition above about 34%; inconclusive = no clear call, values can overlap the other calls; inactive = below about 11%.
# Target: Isocitrate dehydrogenase [NADP] cytoplasmic (Homo sapiens) (UniProt O75874)
# Assay: PubChem AID 624101;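 note: 0% = DMSO and 100% = no enzyme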
# Conditions: IDH1 R132H reductase, diaphorase/resazurin fluorescence, 60 min; at 10 µM; stronger effect = higher value
# Sequence of Isocitrate dehydrogenase [NADP] cytoplasmic (Homo sapiens) (O75874 whole entry R132H): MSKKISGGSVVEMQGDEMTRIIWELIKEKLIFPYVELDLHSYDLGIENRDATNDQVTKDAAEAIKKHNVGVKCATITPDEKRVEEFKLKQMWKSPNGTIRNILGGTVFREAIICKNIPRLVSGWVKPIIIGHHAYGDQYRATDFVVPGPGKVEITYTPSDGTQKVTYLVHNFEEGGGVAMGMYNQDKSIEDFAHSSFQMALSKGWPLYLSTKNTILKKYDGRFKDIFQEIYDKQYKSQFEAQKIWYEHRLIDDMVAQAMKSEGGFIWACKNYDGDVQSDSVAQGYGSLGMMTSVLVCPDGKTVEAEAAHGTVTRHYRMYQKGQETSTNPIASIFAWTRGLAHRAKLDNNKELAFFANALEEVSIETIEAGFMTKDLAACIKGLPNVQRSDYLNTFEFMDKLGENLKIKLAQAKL
row,Compound,inhibition
1,CS(=O)(=O)Nc1ccc2c(c1)[C@H]1C[C@H](CC(=O)NCc3ccc(Cl)cc3)O[C@@H](CO)[C@H]1O2,-0.335%
2,COCC(=O)Nc1ccc2c(c1)OC[C@@H](C)N(C(=O)c1cnccn1)C[C@H](C)[C@@H](OC)CN(C)C2=O,0.0305%
3,O=C(N[C@H]1CC[C@H](CCNS(=O)(=O)c2ccc(F)cc2)O[C@H]1CO)C1CCC1,-0.096%
4,Cc1ccc(S(=O)(=O)N[C@@H]2CC[C@H](CCn3cc(C4(O)CCCC4)nn3)O[C@H]2CO)cc1,0.172%
5,Cc1ccc(-c2cnc3c(c2)C(=O)N([C@@H](C)CO)C[C@H](C)[C@H](CN(C)C(=O)c2cccnc2)O3)cc1,-1.23%
6,CO[C@@H]1CN(C)C(=O)c2cc(NC(=O)C3CC3)ccc2OC[C@@H](C)N(C(=O)c2ccncc2)C[C@H]1C,0.284%
7,COc1cccc(C(=O)Nc2ccc3c(c2)OC[C@H](C)NC[C@H](C)[C@H](OC)CN(C)C3=O)c1,-0.351%
8,CO[C@@H](CN(C)C(=O)c1cnccn1)[C@@H](C)CN([C@@H](C)CO)S(=O)(=O)c1ccc(Cl)cc1,0.106%
9,O=C(C[C@@H]1C[C@@H]2c3cc(NC(=O)C4CCC4)ccc3O[C@@H]2[C@@H](CO)O1)NCc1ccccc1,0.171%
10,CCNC(=O)C[C@@H]1CC[C@H](NC(=O)NC2CCCCC2)[C@H](CO)O1,0.102%
11,CCCC(=O)Nc1ccc2c(c1)C(=O)N(C)C[C@H](OC)[C@@H](C)CN(C(C)=O)[C@H](C)CO2,0.373%
12,CO[C@@H]1CN(C)C(=O)c2cc(NC(=O)C3CC3)ccc2OC[C@@H](C)N(Cc2ccc(F)cc2)C[C@@H]1C,-0.084%
13,CO[C@H]1CN(C)C(=O)c2cc(NC(=O)C3CC3)ccc2OC[C@H](C)N(C(=O)CN(C)C)C[C@H]1C,0.155%
14,C[C@@H]1CN([C@H](C)CO)C(=O)c2cc(-c3ccccc3)cnc2O[C@H]1CN(C)C(=O)Nc1ccccc1,-0.031%
15,O=C(C[C@H]1C=C[C@@H](NC(=O)NC2CCCCC2)[C@@H](CO)O1)NCc1ccc(Cl)cc1,0.05%
16,Cc1ccc(S(=O)(=O)NCC[C@H]2CC[C@@H](NC(=O)C3CCOCC3)[C@@H](CO)O2)cc1,0.168%
17,CC(=O)N(C)C[C@@H]1Oc2cc(-c3cncnc3)ccc2S(=O)(=O)N([C@@H](C)CO)C[C@H]1C,1.05%
18,O=C(C[C@@H]1CC[C@@H](NC(=O)C2CCOCC2)[C@H](CO)O1)Nc1ccc(-c2ccccc2)cc1,0.222%
19,O=C(C[C@@H]1CC[C@H](NC(=O)CN2CCOCC2)[C@@H](CO)O1)NCCc1ccccc1,0.1%
20,O=C(NCCCn1ccnc1)c1cnn2c(C(F)(F)F)cc(-c3ccccc3)nc12,42.5% (active)
21,CO[C@@H]1CN(C)C(=O)c2cc(NS(C)(=O)=O)ccc2OC[C@@H](C)N(C(=O)C2CCC2)C[C@@H]1C,-0.303%

row,Compound,inhibition
1,CN1CCN(C(=O)C[C@@H]2C[C@H]3c4cc(NC(=O)NC5CCCC5)ccc4O[C@H]3[C@H](CO)O2)CC1,-0.193%
2,O=C(NCC[C@H]1CC[C@@H](NC(=O)C2CCCC2)[C@@H](CO)O1)c1cc(Cl)cc(Cl)c1,-0.187%
3,CO[C@H]1CN(C)C(=O)c2cc(NC(=O)c3ccccc3)ccc2OC[C@H](C)NC[C@H]1C,0.304%
4,C/C=C/c1ccc2c(c1)O[C@H](CN(C)C(=O)Cc1ccncc1)[C@@H](C)CN([C@@H](C)CO)S2(=O)=O,37.6% (active)
5,CCCNC(=O)Nc1ccc2c(c1)C(=O)N(C)C[C@@H](OC)[C@@H](C)CN(C)[C@@H](C)CO2,-0.291%
6,COc1ccccc1S(=O)(=O)N[C@@H]1C=C[C@H](CC(=O)N2CCN(C)CC2)O[C@@H]1CO,0.0315%
7,C[C@@H]1CN([C@H](C)CO)C(=O)c2cc(-c3ccc(C(=O)N(C)C)cc3)cnc2O[C@H]1CN(C)C(=O)C1CC1,-0.906%
8,COc1ccc(-c2cnc3c(c2)C(=O)N([C@@H](C)CO)C[C@@H](C)[C@H](CN(C)C(=O)C2CCCCC2)O3)cc1,-0.366%
9,COc1cccc(-c2cn(CC[C@H]3CC[C@H](NC(=O)CN(C)C)[C@H](CO)O3)nn2)c1,-0.376%
10,CO[C@@H](CN(C)C(=O)c1cnccn1)[C@H](C)CN([C@H](C)CO)S(=O)(=O)c1ccc(C)cc1,0.027%
11,CN(C)CC(=O)Nc1ccc2c(c1)[C@H]1C[C@H](CC(=O)NCc3ccccc3)O[C@@H](CO)[C@H]1O2,-0.369%
12,COCCNC(=O)C[C@H]1C[C@H]2c3cc(NS(C)(=O)=O)ccc3O[C@H]2[C@H](CO)O1,-0.133%
13,O=C(C[C@H]1CC[C@@H](NC(=O)c2ccccc2)[C@@H](CO)O1)NCc1ccncn1,-0.091%
14,O=C(C[C@H]1C=C[C@@H](NC(=O)Nc2cc(F)ccc2F)[C@@H](CO)O1)NCc1ccc2c(c1)OCO2,-0.0695%
15,O=C(C[C@H]1C[C@@H]2c3cc(NC(=O)c4cccnc4)ccc3O[C@@H]2[C@H](CO)O1)NCc1ccccn1,-0.419%
16,CO[C@@H]1CN(C)C(=O)c2cc(NC(=O)C3CCOCC3)ccc2OC[C@H](C)N(Cc2cccnc2)C[C@H]1C,-0.057%
17,CO[C@@H]1CN(C)C(=O)c2ccc(NS(=O)(=O)c3cccc(C)c3)cc2OC[C@@H](C)NC[C@H]1C,-0.0525%
18,C[C@@H]1CN([C@H](C)CO)S(=O)(=O)c2ccc(-c3ccncc3)cc2O[C@@H]1CN(C)C(=O)CN(C)C,0.556%
19,COc1ccc(-c2cn(CC[C@H]3CC[C@@H](N)[C@H](CO)O3)nn2)cc1,0.0195%
20,CNC[C@H]1Oc2cc(C#Cc3ccccc3)ccc2S(=O)(=O)N([C@@H](C)CO)C[C@@H]1C,4.92%
21,COCc1cn(CC[C@H]2CC[C@@H](NC(=O)Nc3ccc(OC)cc3)[C@@H](CO)O2)nn1,0.176%

row,Compound,inhibition
1,C[C@@H](NC(=O)C[C@@H]1C=C[C@@H](NC(=O)CN2CCOCC2)[C@H](CO)O1)c1ccccc1,0.081%
2,C[C@H](NC(=O)C[C@@H]1CC[C@@H](NC(=O)Cc2ccccn2)[C@@H](CO)O1)c1ccccc1,0.0085%
3,C[C@H](O)C#Cc1ccc2c(c1)O[C@H](CN(C)Cc1ccccn1)[C@H](C)CN([C@H](C)CO)S2(=O)=O,1.79%
4,CCCN(C)C[C@H]1Oc2cc(C#CCC(C)C)ccc2S(=O)(=O)N([C@H](C)CO)C[C@H]1C,-4.36%
5,O=C(NCC[C@H]1CC[C@H](NC(=O)C2CC2)[C@@H](CO)O1)c1ccc(F)cc1,0.372%
6,Cc1noc(C)c1NC(=O)N(C)C[C@H]1Oc2ccc(NS(=O)(=O)c3ccc(Cl)cc3)cc2CC(=O)N([C@H](C)CO)C[C@@H]1C,0.108%
7,C[C@@H]1CN([C@@H](C)CO)S(=O)(=O)c2ccc(C#CCC3CCCC3)cc2O[C@@H]1CN(C)C,-1.79%
8,O=C(N[C@H]1CC[C@H](CCn2cc(C3(O)CCCC3)nn2)O[C@H]1CO)C1CC1,-0.0085%
9,C/C=C/c1ccc2c(c1)O[C@@H](CN(C)C(=O)Cc1ccccc1)[C@H](C)CN([C@@H](C)CO)S2(=O)=O,0.0005%
10,CO[C@@H]1CN(C)C(=O)c2ccc(NC(=O)C3CCCC3)cc2OC[C@H](C)NC[C@@H]1C,-0.326%
11,COc1ccccc1-c1cn(CC[C@H]2CC[C@@H](NC(=O)CCN3CCCCC3)[C@@H](CO)O2)nn1,-0.639%
12,Cc1ccc(-c2cc(C(F)(F)F)n3nc(C(=O)NCCN4CCOCC4)c(Cl)c3n2)cc1,-0.63%
13,Cc1ccc(S(=O)(=O)N[C@H]2CC[C@H](CC(=O)NCc3ccccc3F)O[C@@H]2CO)cc1,-0.113%
14,O=C(N[C@H]1CC[C@@H](CCNS(=O)(=O)c2ccc(Cl)cc2)O[C@H]1CO)c1cccc(F)c1,-0.0045%
15,CCCNC(=O)N1C[C@H](C)[C@H](OC)CN(C)C(=O)c2cc(NC(=O)CC)ccc2OC[C@H]1C,-0.059%
16,COCc1cn(CC[C@H]2CC[C@H](NC(=O)c3ccncc3)[C@H](CO)O2)nn1,0.111%
17,COCCNC(=O)C[C@H]1C=C[C@@H](NS(=O)(=O)c2ccc(C)cc2)[C@@H](CO)O1,-0.16%
18,CCCN(C)C[C@@H]1Oc2cc(C#CCc3ccccc3)ccc2S(=O)(=O)N([C@H](C)CO)C[C@@H]1C,35.5% (active)
19,CO[C@@H]1CN(C)C(=O)c2ccc(NS(C)(=O)=O)cc2OC[C@@H](C)N(C(=O)C2CCOCC2)C[C@@H]1C,-0.272%
20,O=C(C[C@@H]1C[C@@H]2c3cc(NS(=O)(=O)c4ccc(F)cc4)ccc3O[C@@H]2[C@H](CO)O1)N1CCCCC1,0.296%
